Results published in PubChem BioAssay (Tox21).
Values without a mark were called inactive. Inconclusive results are not listed. Where a call stands in place of a potency, no number is given. The source made the active and inactive calls. Unless noted, calls follow the shape of the dose curve; as a rule, active = well fitted curve in the direction sought with a large enough effect in the repeat runs; inconclusive = weak or mixed curves; inactive = no such curve, though single readings can be large; an effect the other way counts as inactive or inconclusive.

How the values were obtained:
[1] = qHTS RealTime-Glo MT Cell Viability Assay in HEK293 cells - 24 hour (AID 1224886); also: top concentration of the series differs between compounds; nearly all actives have a fitted effect of over 50% in size
Method in brief: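 Nonlytic real-time viability readout: viable cells convert prosubstrate to NanoLuc substrate, giving luminescence proportional to live cell number. HEK293, 600 cells/well, compound added after 5 h, continuous culture at 37 C.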

[2] = qHTS RealTime-Glo MT Cell Viability Assay in HEK293 cells - 8 hour (AID 1224887); also: top concentration of the series differs between compounds; nearly all actives have a fitted effect of over 50% in size
Method in brief: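 Real-time viability in HEK293: signal arises when living cells convert a prosubstrate for NanoLuc in the medium, so luminescence tracks viable cell number. Compound (23 nL, DMSO) added 5 h post-seeding; kinetic reads at 0–40 h, 37 C.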

[3] = A CellTox Green Cytotoxicity Assay to monitor cytotoxicity in HEK293 cells - 16 hour (AID 1224888); also: nearly all actives have a fitted effect of over 35% in size
Method in brief: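 Cells (HEK293, 600/well) and dye reagent are dispensed together. After 5 h at 37 C, 23 nL compound is pinned in. Plates stay at 37 C for 40 h with fluorescence read at 0h, 8h, 16h, 24h, 32h and 40h.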

[4] = qHTS RealTime-Glo MT Cell Viability Assay in HepG2 cells - 0 hour (AID 1224889); also: nearly all actives have a fitted effect of over 50% in size
Method in brief: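 Luminescence read-out: viable HepG2 cells reduce a prosubstrate to a NanoLuc substrate, giving a signal proportional to live cell number. Reads taken at 0, 8, 16, 24, 32 and 40 h of compound exposure at 37 C.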

[5] = A CellTox Green Cytotoxicity Assay to monitor cytotoxicity in HepG2 cells - 8 hour (AID 1224890); also: nearly all actives have a fitted effect of over 45% in size; also: potency is read from the fitted curve at half-maximal effect
Method in brief: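 Cells and non-lytic dye reagent are dispensed together (600 HepG2 cells/well) and incubated 5 h before DMSO compound transfer. Kinetic fluorescence is then recorded in the same wells during 40 h at 37 C.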

[6] = qHTS assay to identify small molecule antagonists of the estrogen receptor alpha (ER-alpha) signaling pathway using the BG1 cell line in the presence of 0.1 nM 17-beta-estradiol - cell viability counter screen (AID 1259241); also: nearly all actives have a fitted effect of over 40% in size
Method in brief: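 VM7Luc4E2 cells (endogenous full-length ER-alpha, 4xERE-luciferase), cultured 5 days in charcoal-stripped serum, exposed to compounds with 0.1 nM 17beta-estradiol (final) for 22 hr at 37C. Viability read in same wells as live-cell protease fluorescence after 30 min.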

[7] = qHTS assay to identify small molecule antagonists of the androgen receptor (AR) signaling pathway using the MDA cell line in the presence of 0.5 nM R1881 - cell viability counter screen (AID 1259242); also: nearly all actives have a fitted effect of over 45% in size
Method in brief: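 Steps: plate MDA-kb2 cells, rest 5 hr at 37C without CO2; pin in compounds in DMSO; add R1881 to 0.5 nM final; incubate 16 hr; add CellTiter-Fluor, 30 min; read fluorescence.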

[8] = target: Estrogen receptor (Homo sapiens) (UniProt P03372); test: qHTS assay to identify small molecule antagonists of the estrogen receptor alpha (ER-alpha) signaling pathway using the BG1 cell line in the presence of 0.1 nM 17-beta-estradiol (AID 1259244); also: nearly all actives have a fitted effect of over 50% in size
Chain of Estrogen receptor (Homo sapiens) (P03372 whole entry, looked up): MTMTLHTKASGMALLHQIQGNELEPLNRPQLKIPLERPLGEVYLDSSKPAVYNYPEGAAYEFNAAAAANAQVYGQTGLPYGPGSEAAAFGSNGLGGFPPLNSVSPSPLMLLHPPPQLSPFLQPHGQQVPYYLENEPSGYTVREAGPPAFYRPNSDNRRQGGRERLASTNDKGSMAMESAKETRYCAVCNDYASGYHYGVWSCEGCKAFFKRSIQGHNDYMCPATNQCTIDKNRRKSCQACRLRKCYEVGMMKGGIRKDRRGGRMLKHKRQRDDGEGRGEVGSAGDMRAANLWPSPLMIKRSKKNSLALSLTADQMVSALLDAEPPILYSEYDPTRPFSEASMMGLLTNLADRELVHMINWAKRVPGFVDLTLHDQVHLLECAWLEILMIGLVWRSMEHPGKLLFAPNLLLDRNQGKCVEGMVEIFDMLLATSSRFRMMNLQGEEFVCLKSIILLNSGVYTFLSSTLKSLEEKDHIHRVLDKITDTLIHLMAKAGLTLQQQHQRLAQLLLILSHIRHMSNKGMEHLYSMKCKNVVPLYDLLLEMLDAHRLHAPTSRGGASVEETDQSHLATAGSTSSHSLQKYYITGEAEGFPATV
Method in brief: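 Antagonist mode: compounds in DMSO are pinned onto VM7Luc4E2 reporter cells, 0.1 nM final 17beta-estradiol is added, and after 22 h at 37C luciferase luminescence is measured with ONE-Glo.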

[9] = qHTS assay to identify small molecule HDAC inhibitors (AID 1259364);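 also: wild-type HCT-116 cells with endogenous class I/II HDAC activity; top concentration of the series differs between compounds; nearly all actives have a fitted effect of over 45% in size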
Method in brief: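 Cells (HCT-116, wild type) are seeded at 1,500 per well, incubated overnight, treated with compound in DMSO for 2 hr, then developed with HDAC-Glo I/II reagent for 30 min at room temperature.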

[10] = qHTS assay to identify small molecule HDAC inhibitors - cell viability counter screen (AID 1259365)
Method in brief: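 Wild-type HCT-116 cells, 1,500/well, cultured overnight, then compound-treated 2 h at 37 C. Viability measured as ATP luminescence with CellTiter-Glo after 30 min at room temperature.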

[11] = qHTS assay to identify small molecule agonists of the sonic hedgehog signaling (Shh) pathway - cell viability counter screen (AID 1259366); also: nearly all actives have a fitted effect of over 50% in size
Method in brief: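 NIH/3T3-derived Gli1-Luc reporter cells, 2,000 per well, received compound after 4 h and were treated about 23 h at 37C. Viability measured in the same wells by CellTiter-Fluor fluorescence after 1 h.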

[12] = qHTS assay to identify small molecule antagonists of the sonic hedgehog signaling (Shh) pathway - cell viability counter screen (AID 1259367); also: nearly all actives have a fitted effect of over 55% in size
Method in brief: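 Fluorescence read-out (CellTiter-Fluor, 1 hr at 37C) taken after 23 hr compound treatment of 3T3 Gli1-Luc cells stimulated with conditioned medium. Cells were seeded at 2,000 per well and pre-incubated 4 hr.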

[13] = qHTS assay to identify small molecule agonists of the sonic hedgehog signaling (Shh) pathway (AID 1259368; calls by dose curve;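 also: NIH/3T3-derived 3T3Gli1-Luc cells carrying a stable Gli1-driven firefly luciferase reporter; series mostly up to about 92 µM; nearly all actives have a fitted effect of over 15% in size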)
Method in brief: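 Cells of a mouse NIH/3T3 clone stably expressing luciferase under the Gli1 transcriptional response element are exposed to test chemicals for 24 hr at 37 C. Pathway activation is detected as a rise in luminescence.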

[14] = qHTS assay to identify small molecule antagonists of the sonic hedgehog signaling (Shh) pathway (AID 1259369; calls by dose curve; also: nearly all actives have a fitted effect of over 45% in size)
Method in brief: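 Cells are plated and held 4hr at 37 C, compounds (DMSO) are pinned in, conditioned medium is added to stimulate the pathway, and after 24hr luciferase reagent is added for 30min before luminescence is read.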

[15] = target: Estrogen receptor beta (Homo sapiens) (UniProt Q92731); test: qHTS assay to identify small molecule agonists of the estrogen receptor beta (ER-beta) signaling pathway (AID 1259377; active = well fitted activation curve with a large enough effect in the signal ratio in the repeat runs, not every such curve was filed as active; the % refers to the signal ratio)
Chain of Estrogen receptor beta (Homo sapiens) (Q92731 whole entry, looked up): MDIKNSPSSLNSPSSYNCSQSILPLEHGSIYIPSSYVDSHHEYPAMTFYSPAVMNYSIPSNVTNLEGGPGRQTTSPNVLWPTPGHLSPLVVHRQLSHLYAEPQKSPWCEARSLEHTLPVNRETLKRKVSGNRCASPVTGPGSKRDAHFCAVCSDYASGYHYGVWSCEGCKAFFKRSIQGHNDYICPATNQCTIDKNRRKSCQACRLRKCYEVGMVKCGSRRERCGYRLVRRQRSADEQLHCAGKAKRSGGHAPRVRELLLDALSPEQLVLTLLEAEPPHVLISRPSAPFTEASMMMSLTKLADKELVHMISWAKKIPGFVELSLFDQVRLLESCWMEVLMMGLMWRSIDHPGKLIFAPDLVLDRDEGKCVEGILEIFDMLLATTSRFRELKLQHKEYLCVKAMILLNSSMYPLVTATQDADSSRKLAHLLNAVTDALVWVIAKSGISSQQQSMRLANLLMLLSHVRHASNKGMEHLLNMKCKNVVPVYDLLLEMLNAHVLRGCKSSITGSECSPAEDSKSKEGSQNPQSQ
Method in brief: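 ER-beta-UAS-bla HEK293T cells in medium with 2% charcoal-stripped FBS were exposed to compounds for 16 h at 37C. Beta-lactamase reporter activity was read as fluorescence after 2 h with LiveBLAzer B/G FRET substrate at room temperature.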

[16] = target: Estrogen receptor beta (Homo sapiens) (UniProt Q92731); test: qHTS assay to identify small molecule antagonists of the estrogen receptor beta (ER-beta) signaling pathway (AID 1259378; active = well fitted inhibition curve with a large enough effect in the signal ratio in the repeat runs, not every such curve was filed as active; the % refers to the signal ratio)
Method in brief: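 ER-beta-UAS-bla HEK293T cells in 2% charcoal-stripped FBS medium treated with compound plus 1nM final 17-beta-estradiol for 16 hr at 37C. Beta-lactamase reporter read by FRET substrate fluorescence after 2 hours at room temperature.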

[17] = qHTS assay to identify small molecule agonists of the androgen receptor (AR) signaling pathway in the presence of an antagonist - cell viability counter screen (AID 1259379);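 also: MDA-kb2 human breast cancer cells carrying an MMTV luciferase reporter; series mostly up to about 92 µM; nearly all actives have a fitted effect of over 25% in size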
Method in brief: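 Cytotoxicity is assessed by CellTiter-Fluor in MDA-kb2 cells carrying an MMTV-driven luciferase reporter. Cells receive 3.0uM nilutamide plus compounds at 15 concentrations and incubate 16 hr at 37C without CO2 before fluorescence reading.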

[18] = qHTS assay to identify small molecule agonists of the estrogen receptor beta (ER-beta) signaling pathway - cell viability counter screen (AID 1259380); also: nearly all actives have a fitted effect of over 30% in size
Method in brief: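 Cytotoxicity is measured in parallel with the reporter screen: after 16 hr compound exposure at 37C and a 2 hr LiveBLAzer step, CellTiter-Glo is added to the same ER-beta-UAS-bla HEK293T wells and luminescence read after 30 min.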

Compound	Potency [1]	Potency [2]	Potency [3]	Potency [4]	Potency [5]	Potency [6]	Potency [7]	Potency [8]	Potency [9]	outcome [10]	Potency [11]	Potency [12]	outcome [13]	Potency [14]	Potency [15]	outcome [16]	Potency [17]	outcome [18]
FC(F)(F)/C(=N\OCC1OCCO1)c1ccc(Cl)cc1	inactive	inactive	inactive	inactive	inactive	inactive	inactive	inactive	inactive	inactive	inactive	inactive	inactive	inactive	inactive	inactive	inactive	inactive
CCc1nccnc1C	inactive	inactive	inactive	inactive	inactive	inactive	inactive	inactive	inactive	inactive	–	inactive	–	inactive	inactive	inactive	inactive	inactive
CC(=O)/C=C/c1ccco1	inactive	inactive	inactive	inactive	inactive	inactive	inactive	inactive	inactive	inactive	inactive	inactive	inactive	inactive	–	–	inactive	inactive
CC(C)C(=O)c1ccccc1	inactive	inactive	inactive	inactive	inactive	inactive	inactive	inactive	inactive	inactive	–	inactive	inactive	inactive	inactive	inactive	inactive	inactive
C=CCOc1c(Br)cc(Br)cc1Br	inactive	inactive	inactive	inactive	inactive	inactive	inactive	inactive	inactive	inactive	–	inactive	inactive	–	inactive	inactive	inactive	inactive
CC(C)(c1ccc(Oc2ccc3c(c2)C(=O)OC3=O)cc1)c1ccc(Oc2ccc3c(c2)C(=O)OC3=O)cc1	inactive	inactive	inactive	inactive	inactive	inactive	inactive	inactive	inactive	inactive	inactive	inactive	inactive	–	inactive	inactive	inactive	inactive
CCCCCCCCC(=O)OCC	inactive	inactive	inactive	inactive	inactive	inactive	inactive	inactive	inactive	inactive	inactive	inactive	inactive	inactive	inactive	inactive	inactive	inactive
CC(=O)OC(C)c1ccccc1 (stereo unspecified)	inactive	inactive	inactive	inactive	inactive	inactive	inactive	inactive	inactive	inactive	inactive	inactive	inactive	inactive	inactive	inactive	inactive	inactive
O=C(O)c1c(Cl)ccc(Cl)c1Cl	inactive	inactive	inactive	inactive	inactive	inactive	inactive	inactive	inactive	inactive	inactive	inactive	–	inactive	–	–	inactive	–
CCN1CN(CC)CN(CC)C1	inactive	inactive	inactive	inactive	inactive	inactive	inactive	inactive	inactive	inactive	–	inactive	–	inactive	inactive	inactive	inactive	inactive
C[N+](C)(C)CC(O)CCl (stereo unspecified)	inactive	inactive	inactive	inactive	inactive	inactive	inactive	inactive	inactive	inactive	inactive	inactive	inactive	inactive	–	–	inactive	inactive
CCN(CCO)c1cccc(C)c1	inactive	inactive	inactive	inactive	inactive	inactive	inactive	inactive	inactive	inactive	inactive	inactive	inactive	inactive	–	–	inactive	inactive
CCCCCCCCCCCCC	inactive	inactive	inactive	inactive	inactive	inactive	inactive	inactive	inactive	inactive	–	inactive	inactive	inactive	–	–	inactive	inactive
CCOC(=O)CCCCCCCCC(=O)OCC	inactive	inactive	inactive	inactive	inactive	inactive	inactive	inactive	inactive	inactive	inactive	inactive	inactive	–	–	–	inactive	inactive
CC(C)CCCC(C)CC=O (stereo unspecified)	inactive	inactive	inactive	inactive	21.9 µM (active)	inactive	inactive	inactive	inactive	inactive	inactive	inactive	inactive	inactive	inactive	inactive	inactive	inactive
